Laboratory results as given in PubChem BioAssay (NCATS).
The source made the active and inactive calls. The call rests on the fitted dose curve.

Experiment: Cell Proliferation Assay Versus the ED40515 IL2 Independent ATL cell lines (AID 1053194)
Settings: ED40515 IL2-independent ATL cells
Source text: Adult T-cell leukemia (ATL) develops in individuals infected with human T-cell lymphotropic virus-1 (HTLV-1). Clinically, ATL is subclassified into four subtypes: smoldering, chronic, lymphomatous, and acute. Two autocrine loops (IL-2/IL-2Ralpha and IL-15/IL-15Ralpha) and one paracrine stimulation loop that involves IL-9 expression by ATL cells and IL-9Ralpha expression on monocytes are required to maintain viability and proliferation in the smoldering and chronic forms of the disease. These assays examined the differential response profiles for the MIPE library of approved and investigational drugs versus an IL2 dependent and independent matched ATL cell line, with the current submission examining the differential response profiles for drugs on an IL2 independent matched ATL cell line
Plate log growing ED40515 -IL2 cells: 1000cells/ well in 5uL phenol red free RPMI +5% FBS +1x p/s, Glutamine using 1536 well white griener tissue culture plates and multidrop cassette acoustic dispensing Columns 1 and 3 DMSO Columns 2 and 4, 9.2 uM Bortezomib Incubate 48 hours for celltiter glo 37C with 5%CO2 and 95% humidity with low evaporation lids Dispense 3 uL per well of cell titer glo with multidrop Incubate for 15 minutes at RT Read on VL/2 using Luminesence Wheel (Filter A)

Row | Compound | Potency
1 | COC1(CS(=O)c2ccccc2)CCN(CCc2c[nH]c3ccc(F)cc23)CC1 (stereo not drawn) | 23.5 µM (active)
2 | CC(O)(CS(=O)(=O)c1ccc(F)cc1)C(=O)Nc1ccc(C#N)c(C(F)(F)F)c1 (stereo not drawn) | 18.7 µM (active)
3 | CNC(=O)N1N=C(c2ccc(N)cc2)c2cc3c(cc2CC1C)OCO3 (stereo not drawn) | 2.96 µM (active)
4 | CN(C)CCN(C)CCc1ccc(Cl)c(Cl)c1 | 16.6 µM (active)
5 | Cn1cc(C2=C(c3cn(C4CCN(Cc5ccccn5)CC4)c4ccccc34)C(=O)NC2=O)c2ccccc21 | 13.2 µM (active)
6 | Cc1cc(SCc2sc(-c3ccc(C(F)(F)F)c(F)c3)nc2C)ccc1OCC(=O)O | 26.4 µM (active)
7 | COC[C@H]1OC(=O)c2coc3c2[C@@]1(C)C1=C(C3=O)C2CCC(=O)[C@@]2(C)C[C@H]1OC(C)=O (stereo partly drawn) | 14.8 µM (active)
8 | Cn1c(CCCC(=O)O)nc2cc(N(CCCl)CCCl)ccc21 | 18.7 µM (active)
9 | O=C(O)C(=O)c1cn(Cc2ccccc2)c2ccc(-c3ccc(OC(F)(F)F)cc3)cc12 | 20.9 µM (active)
10 | CO[C@@H](C(=O)N1Cc2[nH]nc(NC(=O)c3ccc(N4CCN(C)CC4)cc3)c2C1)c1ccccc1 | 7.43 µM (active)
11 | C[C@]12CCC(=O)C(O)=C1CC[C@@H]1[C@@H]2CC[C@]2(C)C(=O)CC[C@@H]12 | 26.4 µM (active)
12 | CS(=O)c1ccc(-c2nc(-c3ccc(F)cc3)c(-c3ccncc3)[nH]2)cc1 (stereo not drawn) | 29.6 µM (active)
13 | Cc1sc2c(c1C)C(c1ccc(Cl)cc1)=N[C@@H](CC(=O)OC(C)(C)C)c1nnc(C)n1-2 | 0.0833 µM (active)
